This passage reports Potency, outcome and activity change, positive = activation results from PubChem BioAssay (Tox21).

The nature of assay [1]: qHTS assay to identify small molecule agonists of the hypoxia (HIF-1) signaling pathway - cell viability counter screen (AID 1224844; calls by dose curve; further: nearly all actives have a fitted effect of over 50% in size; further: potency means the concentration at half of the fitted maximal effect). Particulars: HRE-bla ME-180 viability, CellTiter-Glo luminescence, 17 h; series mostly up to 76.8 µM. In outline: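 Multiplexed with the HRE beta-lactamase assay, this viability read used CellTiter-Glo luminescence (30 min, RT) on HRE-bla ME-180 cells treated 17 hrs with compounds in 0.5% dialyzed FBS medium.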
In general terms: qHTS replaces the single test concentration by a dilution series.

A short description of assay [2]: qHTS assay to identify small molecule agonists of H2AX (AID 1224845; active means well fitted activation curve with a large enough effect in the signal ratio in the repeat runs, not every such curve was filed as active; the % refers to the signal ratio). Particulars: CHO-K1 phospho-H2AX Ser139 HTRF, 3 h; series mostly up to 154 µM. In outline:
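Phospho-H2AX Ser139 measured by HTRF (ex 320 nm; em 665 and 620 nm) after 24 hr antibody incubation. Compounds, 15 concentrations, 0.76% DMSO, were applied to CHO-K1 cells for 3hr at 37C before lysis.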

Assay [3] in a line: qHTS assay to identify small molecule agonists of the hypoxia (HIF-1) signaling pathway (AID 1224846; active means well fitted activation curve with a large enough effect in the signal ratio in the repeat runs, not every such curve was filed as active; the % refers to the signal ratio). Particulars: HRE-bla ME-180 cells, beta-lactamase ratio, 17 h; series mostly up to 76.8 µM. The procedure, abridged: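 Hypoxia-pathway activation was scored as increased beta-lactamase from an HRE-controlled reporter in ME-180 cells; plated at 2,000 cells per well with 0.5% dialyzed FBS, they were exposed 17 hrs to compounds and then given CCF4-AM.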

Assay [4] in a line: qHTS assay to identify small molecule agonists of H2AX - cell viability counter screen (AID 1224847; calls by dose curve; further: nearly all actives have a fitted effect of over 30% in size; further: potency means the concentration at half of the fitted maximal effect). Particulars: CHO-K1 viability, CellTiter-Glo luminescence, 3 h; series mostly up to 154 µM. The procedure, abridged:
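Cells plated first: CHO-K1, 1000 per well in 10% FBS medium, incubated overnight at 37C. Then 15-point compound titration added (final DMSO 0.76%) for 3 hr. Finally CellTiter-Glo added and luminescence read.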

Assay [5] can be described thus: qHTS RealTime-Glo MT Cell Viability Assay in HEK293 cells - 32 hour (AID 1224868). Further: top concentration of the series differs between compounds; nearly all actives have a fitted effect of over 50% in size. Particulars: RealTime-Glo luminescence; series mostly up to 76.8 µM. The procedure, abridged:
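Reads taken at 0, 8, 16, 24, 32 and 40 h from the same wells. HEK293 cells (600/well) carried RealTime-Glo reagents from seeding, with compound added after a 5 h settle at 37 C.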

Assay [6] in a line: A CellTox Green Cytotoxicity Assay to monitor cytotoxicity in HEK293 cells - 0 hour (AID 1224869). Further: nearly all actives have a fitted effect of over 50% in size. Particulars: CellTox Green fluorescence; series mostly up to 76.8 µM. In outline: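 Seeding of HEK293 cells together with cytotoxicity dye preceded a 5 h incubation at 37 C/5% CO2. Test compounds in DMSO were then added and fluorescence monitored across 40 h.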
A short description of assay [7]: qHTS RealTime-Glo MT Cell Viability Assay in HepG2 cells - 40 hour (AID 1224870). Further: nearly all actives have a fitted effect of over 50% in size. Further: potency means the concentration at half of the fitted maximal effect. Particulars: RealTime-Glo luminescence; series mostly up to 76.8 µM. The procedure, abridged:
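Real-time viability: cells seeded at 600 per well together with NanoLuc and cell-permeant prosubstrate, compounds added after 5 h incubation. Luminescence tracked at 0, 8, 16, 24, 32 and 40 h of exposure.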

Assay [8] is described as follows: qHTS RealTime-Glo MT Cell Viability Assay in HepG2 cells - 24 hour (AID 1224867). Further: nearly all actives have a fitted effect of over 50% in size. Particulars: RealTime-Glo luminescence; series mostly up to 76.8 µM. The procedure, abridged: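 HepG2 suspension premixed with RealTime-Glo reagents is plated at 600 cells per well and left 5 h at 37 C/5% CO2. Compounds in DMSO then go in, and bioluminescence reflecting viable cell number is recorded over 40 h.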

Assay [9] can be described thus: qHTS assay to identify small molecule antagonists of the estrogen related receptor (ERR) signaling pathway from Tox21 library (AID 1224848). Further: nearly all actives have a fitted effect of over 50% in size. To be noted: ERR reporter cell line, luciferase antagonist mode, 18 h; series mostly up to 92.4 µM. The procedure, abridged: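 Antagonist-mode screen of the Tox21 10K library in an NTP-provided ERR reporter cell line; 18 h compound exposure at 37 C, luminescence measured with ONE-Glo.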

A short description of assay [10]: qHTS assay to identify small molecule agonists of the estrogen related receptor (ERR) signaling pathway from Tox21 library (AID 1224849; calls by dose curve; further: nearly all actives have a fitted effect of over 15% in size). To be noted: ERR reporter cell line, ONE-Glo luciferase, 18 h; at 92.4 µM (top of the series) unless noted. In outline:
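Six hours post-seeding at 37 C/5% CO2, ERR cells receive DMSO-solubilised compounds; after 18 h at 37 C, ONE-Glo reagent is applied and luminescence recorded.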

Molecules are shown by their SMILES. Records with an inconclusive call do not appear. Some structures have more than one record in an assay (separate samples or runs), and their calls can disagree. Activity calls are given as the source filed them. Unless noted, the call rests on the fitted dose curve; in most records, active means well fitted curve in the direction sought with a large enough effect in the repeat runs; inconclusive means weak or mixed curves; inactive means no such curve, though single readings can be large; an effect the other way counts as inactive or inconclusive.
On the % scale 0 is the no-effect control and ±100 the full control effect.

On to `CN(CCO)CCO`, for which the Potency entry in [1], in [4], in assay [5] and in assay [7] was “inactive” throughout. Also, the call in assay [2], in assay [3] and in [6] was inactive.

As to `CCOC(=O)COc1ccc(Cl)cc1Cl`, the Potency result in [1], in [4], in assay [8] and in assay [7] was “inactive” in each case. Moreover, the call in [2], in assay [3] and in [6] was inactive.

As for `CCOC(=O)CC(SP(=S)(OC)OC)C(=O)OCC` (configuration not stated), in assay [1], the Potency was 49 µM (active) and inactive. For the same compound, the compound was classed as inactive in assay [2], in assay [3] and in assay [6]. Moreover, the Potency result in assay [4], in [5] and in assay [7] was “inactive” in each case.

For `C=CCN1CC[C@]23CCCC[C@H]2[C@H]1Cc1ccc(O)cc13`, the Potency entry in assay [1], in assay [4], in assay [9], in assay [8], in assay [5] and in assay [7] was “inactive” throughout. In addition, the outcome in assay [2] and in [6] was inactive. Also, in [10], the activity change, positive = activation was 5.12% [at 42.5 µM] (inactive).

For the compound `CC(C)[N+](C)(CCC(C(N)=O)(c1ccccc1)c1ccccc1)C(C)C`, the Potency result in assay [1], in [4], in assay [9], in assay [8] and in assay [5] was “inactive” each time. The compound was classed as inactive in assay [2] and in assay [6]. Further, in assay [10], the activity change, positive = activation was 4.04% [at 42.5 µM] (inactive). In [7], the Potency is 19 µM (active).

For `CC(C)[C@]12CC(=O)[C@H](C)[C@H]1C2`, the Potency result in assay [1], in assay [4], in assay [8] and in assay [7] was “inactive” each time. For the same compound, the compound was called inactive in [2] and in assay [3].

For the compound `CN1COCN(Cc2cnc(Cl)s2)/C1=N\[N+](=O)[O-]`, the Potency entry in assay [1], in assay [4], in assay [5] and in [7] was “inactive” throughout. Further, the result in [2] and in assay [3] was inactive.

Consider `CS(=O)(=O)Cl`, for which the Potency entry in assay [1], in assay [4], in [8] and in assay [7] was “inactive” each time. For the same compound, the compound was classed as inactive in [2], in [3] and in assay [6].

Consider `C[C@H]1CCCC(=O)CCC/C=C/c2cc(O)cc(O)c2C(=O)O1`, for which the Potency result in [1], in assay [8] and in assay [7] was “inactive” throughout. Moreover, the outcome in assay [2], in assay [3] and in assay [6] was inactive. Moreover, the Potency in assay [4] is 86.5 µM (active) and inactive.

Take `CON(C)C(=O)Nc1ccc(Br)cc1`: the Potency entry in [1], in assay [4], in [5] and in [7] was “inactive” throughout. The compound was classed as inactive in assay [2], in assay [3] and in [6].
